# 14-3-3 Bad inh: inhibitors of 14-3-3 zeta/Bad binding, primary screen, biochemical, TR-FRET, bovine 14-3-3 zeta; 14-3-3 protein zeta/delta (Bos taurus), P63103; TR-FRET 14-3-3zeta/Dy647-pBad peptide displacement, 1 h; inhibition, % at 21.7 µM; actives 0.71% (n = 220,000);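 active = inhibition above about 70%, limit read from the data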;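 also: 0% = full 14-3-3 plus peptide FRET controls and 100% = background without 14-3-3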
# Mcl-1 Bim block: inhibitors of Bim peptide binding to Mcl-1, primary screen, biochemical, bead-based flow cytometry, multiplex; Bim peptide-Mcl-1 binding; inhibition, % at 10 µM; actives 0.1% (n = 190,000); AID 1009, 2008; in the data active = inhibition above about 40%;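 also: 0% = no compound tracer wells and 100% = peptide blocker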
# Target sequence (Q07820 whole entry, looked up): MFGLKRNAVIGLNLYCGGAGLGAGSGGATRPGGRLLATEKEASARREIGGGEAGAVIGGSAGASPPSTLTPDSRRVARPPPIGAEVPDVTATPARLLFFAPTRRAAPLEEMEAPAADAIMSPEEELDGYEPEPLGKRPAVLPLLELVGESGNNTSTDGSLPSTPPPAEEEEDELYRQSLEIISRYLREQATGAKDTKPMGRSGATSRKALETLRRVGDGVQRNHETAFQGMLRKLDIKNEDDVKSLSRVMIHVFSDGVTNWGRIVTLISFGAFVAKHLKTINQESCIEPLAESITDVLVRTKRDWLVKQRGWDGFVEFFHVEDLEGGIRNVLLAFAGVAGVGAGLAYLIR
# Hck-Nef inh: inhibitors of Nef-activated human Hck kinase, primary screen, biochemical, Z-Lyte FRET, 384-well, Hck-YEEI; actives 0.68% (n = 220,000); Tyrosine-protein kinase HCK (Homo sapiens), P08631; AID 463187, 2010; Recombinant Hck-YEEI plus Nef, Z-Lyte FRET kinase assay; inhibition, % at 20 µM;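 active = Hck-Nef kinase inhibition above about 50%, limit read from the data; inactive = inhibition below that limit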;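 also: 0% = DMSO with Hck plus Nef and 100% = Hck alone without Nef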
# Pf gametocyte: late stage P. falciparum gametocyte viability inhibitors, primary screen, ATP luminescence, HTS; actives 0.065% (n = 150,000); P. falciparum stage V gametocytes, 24 h; inhibition, % at 10.9 µM; AID 743093, 2013;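 active = inhibition above the mean plus 3 SD of compounds within the control limits, set per campaign, cut at about 38% in these data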;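 also: 0% = DMSO wells and 100% = medium only without gametocytes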
# Mcl1 Noxa PPI: Mcl-1/Noxa binding inhibitors, primary screen, biochemical, TR-FRET, 1536-well; AID 1022, 2008; actives 1.5% (n = 220,000); Induced myeloid leukemia cell differentiation protein Mcl-1 (Homo sapiens), Q07820; inhibition, % at 21.7 µM; TR-FRET Mcl-1/Noxa peptide binding, 2 h;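 active = compounds that cut the protein-peptide binding signal by more than 50% relative to plate controls in a single-dose test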;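 also: His-tagged Mcl-1 with rhodamine Noxa BH3 peptide and terbium anti-His antibody; 0% = Mcl-1 plus Noxa peptide wells and 100% = peptide-only wells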
# Mcl1-Bid inh: Mcl-1/Bid binding inhibitors, primary screen, biochemical, TR-FRET, 1536-well. actives 0.97% (n = 220,000). AID 1021, 2008. inhibition, % at 21.7 µM. TR-FRET Mcl-1/Bid-Dy647 peptide binding. Induced myeloid leukemia cell differentiation protein Mcl-1 (Homo sapiens), Q07820;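 active = compounds that cut the binding signal by more than half at the single screening dose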;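 also: His-tagged Mcl-1 with europium anti-His antibody binding Bid BH3 peptide; 0% = Mcl-1 plus peptide wells and 100% = peptide-only wells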
# Starred values were filed as active, the others as inactive; / = no result shown; [ ] = remark or other dose. An excerpt weighted towards active compounds, which were near 2.9% of everything screened.
SMILES,14-3-3 Bad inh,Mcl-1 Bim block,Hck-Nef inh,Pf gametocyte,Mcl1 Noxa PPI,Mcl1-Bid inh
CN(C)c1nc2c(c(=O)[nH]c(=O)n2C)n1CCOc1ccccc1,/,/,/,-3,/,/
Cc1ccc(-c2cc(-c3ccc4c(c3)OCO4)c(C#N)c(N)n2)o1,0,2,21,/,59*,80*
O=C(Nc1nc2ccccc2s1)c1cc2c(s1)-c1ccccc1OC2,27,0,36,/,14,57*
O=S(=O)(Nc1nc2ccccc2[nH]1)c1ccc2ccccc2c1,10,0,-2,/,-1,11
CCOC(=O)C1(C(=O)OCC)C(c2ccccc2)CC(O)N1C(C)=O (centres undefined),92*,-3,-9,-30,-7,-17
N#Cc1c(-c2cccnc2)c2c([nH]c1=O)-c1ccccc1OC2,-4,/,130*,-6,-7,-15
COC(=O)CSc1nnc(-c2sc3cc(OC)ccc3c2Cl)n1C,3,0,6,-15,12,-9
O=[N+]([O-])c1cc(S(=O)(=O)NC2=NCCCCC2)ccc1Cl,-7,0,21,-17,-1,-7
Cc1nc(NCc2ccco2)c2c(C)c(C)sc2n1,68,0,2,-7,24,48
Cn1c(=O)c(Nc2ccc(O)cc2)c2c3c(cccc31)C(=O)c1ccccc1-2,-13,0,10,-18,66*,-12
O=C1CC(c2ccco2)CC(O)=C1C=NCCN1CCN(C(=O)Nc2ccc(Cl)cc2)CC1 (centres undefined),0,0,7,-1,5,-52
N#Cc1nc(COc2ccc(-c3ccccc3)cc2)oc1NCCCN1CCOCC1,10,-2,2,/,5,-40
O=C(Cc1ccc(F)cc1)Nc1nnc(SCC(=O)NC2CCCC2)s1,-7,0,15,-18,1,72*
O=C(CN1C(=O)CSc2ccc(S(=O)(=O)N3CCOCC3)cc21)NCc1cccnc1,-2,-6,17,-4,54*,-7
COc1ccc(CCNc2nc(C)nc3c2oc2ccccc23)cc1OC,75*,-1,0,/,26,-1
Cn1c(/C(C#N)=C/c2ccc(-c3ccc(S(N)(=O)=O)cc3)o2)nc2ccccc21,-8,0,-1,/,13,-29
Cc1[nH]nc2c1C(c1cccs1)C1=C(CC(C)(C)CC1=O)N2 (centres undefined),-17,0,0,4,6,-29
COCCNC(=O)c1ccc2c(=O)n(CCOC)c(=O)[nH]c2c1,85*,-5,5,/,13,-11
O=C(CSc1nnc2c3ccccc3c3ccccc3c2n1)Nc1ccccc1,-12,-3,-3,/,13,-51
C#CCOCCOCCOCCNc1nc(N2CCN(C(=O)[C@H]([C@@H](C)CC)n3cc(CCCN=C(N)N)nn3)CC2)nc(N2CCN(C(=O)[C@H](C)n3cc(CCCN=C(N)N)nn3)CC2)n1,75*,-4,-3,/,36,45
CCOC(=O)C1CCN(Cc2ccccc2C(F)(F)F)CC1,57,-6,-2,19,33,21
CN(C)c1ccc(C(CNC(=O)c2ccccc2F)c2c[nH]c3ccccc23)cc1 (centres undefined),-1,27,1,/,66*,-2
COc1ccc(-c2csc(Nc3ccccc3)[n+]2Cc2ccccc2)cc1,-13,0,17,17,3,-28
O=C(COc1ccccc1C(=O)O)NC1CCCc2ccccc21 (centres undefined),-2,2,-20,-13,6,-31
Cc1snc(SCC(=O)c2ccc(F)cc2)c1C#N,-6,0,20,-9,-2,-26
CCc1ccccc1NC(=S)NCC1CCN(c2ccc(OC)cc2)C1 (centres undefined),-4,/,1,-4,23,-140
O=C(/C=C/c1ccccc1)c1ccc(NC2=NCCCS2)cc1,-6,-2,4,2,84*,12
NS(=O)(=O)c1ccc(N2N=C(c3ccccc3)CC2c2ccc(F)cc2)cc1 (centres undefined),1,-2,60*,/,-17,-8

# Assay outcomes as filed in PubChem BioAssay.
